Experimental findings from PubChem BioAssay (Tox21) are described below.

Test [1] addresses Peroxisome proliferator-activated receptor delta (Homo sapiens) (UniProt Q03181). In words: qHTS assay to identify small molecule antagonists of the peroxisome proliferator-activated receptor delta (PPARd) signaling pathway (AID 743215; active means well fitted inhibition curve with a large enough effect in the signal ratio in the repeat runs, not every such curve was filed as active; the % refers to the signal ratio; further: series mostly up to about 62 µM). In a few lines: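 Here, a reporter line (HEK293H, beta-lactamase under a UAS) measures PPARd signaling. Compounds are tested against agonist L165041 at 300 nM final concentration over 17 h at 37 C, with fluorescence read after substrate.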

The target in test [2] is Bile acid receptor (Homo sapiens) (UniProt Q96RI1). In words: qHTS assay to identify small molecule antagonists of the farnesoid-X-receptor (FXR) signaling pathway (AID 743217; active means well fitted inhibition curve with a large enough effect in the signal ratio in the repeat runs, not every such curve was filed as active; the % refers to the signal ratio). Summed up:
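Test compounds are pin-transferred onto FXR-bla HEK 293T cells, then chenodeoxycholic acid is added at 50 uM final. After 16 h at 37 °C, LiveBLAzer B/G substrate is applied for 2 h at room temperature and fluorescence read.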

Test [3] shares this target. As to the kind of experiment: qHTS assay to identify small molecule agonists of the farnesoid-X-receptor (FXR) signaling pathway (AID 743220; active means well fitted activation curve with a large enough effect in the signal ratio in the repeat runs, not every such curve was filed as active; the % refers to the signal ratio; further: potency means the concentration at half of the fitted maximal effect). Summed up: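 FXR-UAS-bla HEK 293T cells carrying a UAS-driven beta-lactamase reporter were plated for 5 h at 37C/5% CO2, then exposed to DMSO-dissolved Tox21 10K compounds for 16 h at 37C. A LiveBLAzer B/G FRET substrate was loaded for 2 h at room temperature before fluorescence reading.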

Test [4] is described as follows: qHTS assay to identify small molecule antagonists of the farnesoid-X-receptor (FXR) signaling pathway - cell viability counter screen (AID 743221; active means well fitted cell-killing curve with a large enough effect in the repeat runs, not every such curve was filed as active; further: nearly all actives have a fitted effect of over 50% in size). Summed up: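 Luminescence from CellTiter-Glo measures cytotoxicity in GeneBLAzer FXR-UAS-bla HEK 293T cells. Cells were exposed to compounds with 50 uM chenodeoxycholic acid (final) for 16 h at 37 C, in wells also used for the reporter readout.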

Test [5] addresses Vitamin D3 receptor (Homo sapiens) (UniProt P11473). In words: qHTS assay to identify small molecule agonists of the vitamin D receptor (VDR) signaling pathway (AID 743222). Summed up:
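Tox21 cell reporter format: VDR-bla line, 16 h compound exposure in 5% CO2 at 37C, then fluorescence intensity after 2 h with LiveBLAzer B/G FRET substrate.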

For test [6] the target is unchanged. As to the kind of experiment: qHTS assay to identify small molecule antagonists of the vitamin D receptor (VDR) signaling pathway (AID 743223; active means well fitted inhibition curve with a large enough effect in the signal ratio in the repeat runs, not every such curve was filed as active; the % refers to the signal ratio). Summed up:
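Antagonist mode uses 1alpha,25-dihydroxyvitamin D3 at 3 nM final as stimulus. VDR-bla cells receive compounds in DMSO, incubate 16 h at 37C, then a beta-lactamase FRET substrate for 2 h at room temperature before fluorescence measurement.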

A short description of test [7]: qHTS assay to identify small molecule agonists of the vitamin D receptor (VDR) signaling pathway - cell viability counter screen (AID 743224; active means well fitted curve in the direction sought with a large enough effect in the repeat runs; an effect the other way counts as inactive or inconclusive; further: series mostly up to about 63 µM; nearly all actives have a fitted effect of over 50% in size). Summed up: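 CellTiter-Glo viability readout on VDR-bla cells, measured after 16 h of compound treatment at 37C in the same wells.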
The nature of test [8]: qHTS assay to identify small molecule antagonists of the vitamin D receptor (VDR) signaling pathway - cell viability counter screen (AID 743225; active means well fitted curve in the direction sought with a large enough effect in the repeat runs; an effect the other way counts as inactive or inconclusive; further: nearly all actives have a fitted effect of over 50% in size). In a few lines: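 Read-out: CellTiter-Glo luminescence measured 30 min after reagent addition at room temperature. Cells were VDR-bla HEK 293T exposed 16 h at 37C, 5% CO2, to compound with 3 nM final calcitriol agonist.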
The nature of test [9]: qHTS assay to identify small molecule agonists of the NFkB signaling pathway - cell viability counter screen (AID 1159515). Further: series mostly up to about 61 µM; nearly all actives have a fitted effect of over 55% in size. Summed up: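 Tox21 library compounds were tested for cytotoxicity against NFkB-bla ME-180 cells during a 5 hr exposure at 37 C. CellTiter-Glo luminescence served as the viability read-out.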
Test [10] can be described thus: qHTS assay to identify small molecule agonists of the endoplasmic reticulum stress response signaling pathway (AID 1159516; active means well fitted activation curve with a large enough effect in the signal ratio in the repeat runs, not every such curve was filed as active; the % refers to the signal ratio). Summed up:
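Fluorescence at 460 and 530 nm (405 nm excitation) reports beta-lactamase from an ER stress response element in HeLa cells treated 5 hr at 37 C.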

Test [11] in a line: qHTS assay to identify small molecule agonists of the endoplasmic reticulum stress response signaling pathway - cell viability counter screen (AID 1159517). Further: series mostly up to about 61 µM; nearly all actives have a fitted effect of over 50% in size. Summed up: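 Cytotoxicity of test compounds toward ESRE-bla HeLa cells was assessed after 5 hr exposure. The luminescent CellTiter-Glo signal was measured 30 min after reagent addition.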
A short description of test [12]: qHTS assay to identify small molecule antagonists of the retinoid-related orphan receptor gamma (ROR-gamma) signaling pathway - cell viability counter screen (AID 1159520; active means well fitted curve in the direction sought with a large enough effect in the repeat runs; an effect the other way counts as inactive or inconclusive; further: nearly all actives have a fitted effect of over 50% in size). In a few lines: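 Tet-on ROR gamma CHO cells (1,000/well) were plated 4 hr, given compounds in DMSO for 2 hr at 37 C, then induced with 1 uM final doxycycline for 16 hr. Viability was read as ATP by CellTiter-Glo luminescence after 30 min.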

Test [13] has as its target Nuclear receptor ROR-gamma (Homo sapiens) (UniProt P51449). In words: qHTS assay to identify small molecule antagonists of the retinoid-related orphan receptor gamma (ROR-gamma) signaling pathway (AID 1159521; active means well fitted curve in the direction sought with a large enough effect in the repeat runs; an effect the other way counts as inactive or inconclusive; further: nearly all actives have a fitted effect of over 50% in size; further: potency means the concentration at half of the fitted maximal effect). Summed up:
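CHO Tet-on RORγ, RORE-luc reporter. Cpd 2 h pre-incubation, then dox hyclate 1 uM final, 16 h, 37 C/5% CO2. ONE-Glo luminescence; decrease = antagonist.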

A short description of test [14]: qHTS assay to identify small molecule agonists of the AP-1 signaling pathway - cell viability counter screen (AID 1159525). Further: nearly all actives have a fitted effect of over 55% in size. In a few lines:
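Each titration point was normalised to DMSO and tetra n-octyl ammonium bromide controls. The read was Cell Titer Glo luminescence after 30 min at RT, following 5 h compound exposure of ME-180 AP-1-bla cells at 37 °C.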

Test [15] in a line: qHTS assay to identify small molecule agonists of the peroxisome proliferator-activated receptor delta (PPARd) signaling pathway - cell viability counter screen (AID 743211; active means well fitted curve in the direction sought with a large enough effect in the repeat runs; an effect the other way counts as inactive or inconclusive; further: nearly all actives have a fitted effect of over 55% in size). In a few lines: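 HEK293H PPARd-bla, 3000 cells/well; 5 h preincubation 37C/5% CO2; cpd in DMSO, 17 h 37C; B/G FRET substrate 2 h RT; CellTiter-Glo 30 min RT, luminescence.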
Test [16] deals with Peroxisome proliferator-activated receptor delta (Homo sapiens) (UniProt Q03181). In words: qHTS assay to identify small molecule agonists of the peroxisome proliferator-activated receptor delta (PPARd) signaling pathway (AID 743212).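 Further: HEK293H cells with PPARd UAS beta-lactamase reporter GeneBLAzer system.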 Summed up:
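Beta-lactamase reporter read by fluorescence (LiveBLAzer B/G FRET, 2 h, room temperature). Test agents, in DMSO, incubated at 37 C with PPARd-bla HEK293H cells.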

Test [17] in a line: qHTS assay to identify small molecule antagonists of the peroxisome proliferator-activated receptor delta (PPARd) signaling pathway - cell viability counter screen (AID 743213; active means well fitted curve in the direction sought with a large enough effect in the repeat runs; an effect the other way counts as inactive or inconclusive; further: nearly all actives have a fitted effect of over 50% in size). In a few lines:
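Agonist-stimulated (L165041, 300 nM final) HEK293H PPARd UAS-bla cells are exposed to compounds for 17 h at 37 C, and ATP-based luminescence (CellTiter-Glo) from the same wells reports cytotoxicity.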

Test [18] in a line: qHTS assay to identify small molecule agonists of the farnesoid-X-receptor (FXR) signaling pathway - cell viability counter screen (AID 743218; active means well fitted curve in the direction sought with a large enough effect in the repeat runs; an effect the other way counts as inactive or inconclusive; further: nearly all actives have a fitted effect of over 45% in size). In a few lines:
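Quantitative HTS counter screen measuring ATP-based viability via CellTiter-Glo luminescence in HEK 293T cells carrying a UAS-driven beta-lactamase reporter, after 16 h compound exposure at 37 C.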

Test [19] in a line: qHTS assay to identify small molecule agonists of the AP-1 signaling pathway (AID 1159526).
The target of test [20] is Retinoic acid receptor RXR-alpha (Homo sapiens) (UniProt P19793). In words: qHTS assay to identify small molecule agonists of the RXR signaling pathway (AID 1159527). Further: nearly all actives have a fitted effect of over 35% in size. In a few lines:
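Read-out: beta-lactamase FRET ratio (405 nm excitation, 460 and 530 nm emission) after 2 hr substrate loading at room temperature. Cells were RXR-alpha-UAS-bla HEK 293T treated with compounds for 16 hr in 2% charcoal-stripped FBS medium.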

The structures appear in SMILES notation. Records with an inconclusive call do not appear. Activity calls are given as the source filed them. Unless noted, the call rests on the fitted dose curve.

Sequence of Peroxisome proliferator-activated receptor delta (Homo sapiens) (Q03181 whole entry, looked up): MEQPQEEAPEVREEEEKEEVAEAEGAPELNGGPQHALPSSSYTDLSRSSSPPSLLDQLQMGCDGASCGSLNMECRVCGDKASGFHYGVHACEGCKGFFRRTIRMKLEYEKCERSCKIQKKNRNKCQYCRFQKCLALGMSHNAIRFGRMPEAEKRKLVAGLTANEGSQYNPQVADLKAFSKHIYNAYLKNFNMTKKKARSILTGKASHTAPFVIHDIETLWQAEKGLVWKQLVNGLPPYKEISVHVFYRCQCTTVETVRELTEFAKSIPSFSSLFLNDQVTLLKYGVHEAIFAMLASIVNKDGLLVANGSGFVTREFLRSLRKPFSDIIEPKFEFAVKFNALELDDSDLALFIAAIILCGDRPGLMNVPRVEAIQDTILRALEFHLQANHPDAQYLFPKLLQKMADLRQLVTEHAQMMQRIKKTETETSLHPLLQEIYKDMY
Sequence of Bile acid receptor (Homo sapiens) (Q96RI1 whole entry, looked up): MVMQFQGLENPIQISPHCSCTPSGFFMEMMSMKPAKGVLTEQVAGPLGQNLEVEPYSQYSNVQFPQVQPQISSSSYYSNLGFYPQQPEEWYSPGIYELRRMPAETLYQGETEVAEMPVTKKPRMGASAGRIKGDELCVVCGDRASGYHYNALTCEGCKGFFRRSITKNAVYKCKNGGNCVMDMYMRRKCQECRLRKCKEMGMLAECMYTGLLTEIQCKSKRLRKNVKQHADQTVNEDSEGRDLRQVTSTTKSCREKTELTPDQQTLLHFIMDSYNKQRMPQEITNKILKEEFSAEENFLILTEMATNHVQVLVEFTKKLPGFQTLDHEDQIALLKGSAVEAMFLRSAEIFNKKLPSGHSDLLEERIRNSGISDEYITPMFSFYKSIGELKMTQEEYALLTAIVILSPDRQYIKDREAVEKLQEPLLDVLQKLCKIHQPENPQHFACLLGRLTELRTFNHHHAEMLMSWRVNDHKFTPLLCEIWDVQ
Sequence of Retinoic acid receptor RXR-alpha (Homo sapiens) (P19793 whole entry, looked up): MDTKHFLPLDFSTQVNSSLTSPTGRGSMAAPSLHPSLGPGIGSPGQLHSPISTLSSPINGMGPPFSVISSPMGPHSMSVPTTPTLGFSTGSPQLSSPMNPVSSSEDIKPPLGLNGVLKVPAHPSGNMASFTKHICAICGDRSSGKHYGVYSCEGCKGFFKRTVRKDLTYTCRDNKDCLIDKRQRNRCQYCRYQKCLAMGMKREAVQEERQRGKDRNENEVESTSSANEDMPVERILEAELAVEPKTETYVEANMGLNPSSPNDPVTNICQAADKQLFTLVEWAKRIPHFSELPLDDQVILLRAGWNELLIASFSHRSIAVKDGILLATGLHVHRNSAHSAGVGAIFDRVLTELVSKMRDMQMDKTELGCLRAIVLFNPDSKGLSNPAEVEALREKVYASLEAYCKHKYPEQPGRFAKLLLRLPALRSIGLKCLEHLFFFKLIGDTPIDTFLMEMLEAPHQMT
Sequence of Vitamin D3 receptor (Homo sapiens) (P11473 whole entry, looked up): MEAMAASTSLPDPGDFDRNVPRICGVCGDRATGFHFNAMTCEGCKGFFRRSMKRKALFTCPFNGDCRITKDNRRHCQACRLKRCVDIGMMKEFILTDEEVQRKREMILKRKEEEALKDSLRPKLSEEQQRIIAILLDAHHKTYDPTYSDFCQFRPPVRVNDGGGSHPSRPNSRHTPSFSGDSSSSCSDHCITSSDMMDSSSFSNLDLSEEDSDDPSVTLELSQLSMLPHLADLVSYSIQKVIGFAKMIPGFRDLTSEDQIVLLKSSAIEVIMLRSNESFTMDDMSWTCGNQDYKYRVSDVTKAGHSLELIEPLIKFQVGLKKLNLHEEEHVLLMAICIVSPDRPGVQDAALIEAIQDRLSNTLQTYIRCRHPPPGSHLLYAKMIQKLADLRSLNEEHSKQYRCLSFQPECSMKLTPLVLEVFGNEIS

For `CC1=C2C[C@H]3[C@@H](CC=C4C[C@@H](O)CC[C@@]43C)[C@@H]2CC[C@]12O[C@@H]1C[C@H](C)CN[C@H]1[C@H]2C`, the Potency entry in test [1], in test [2], in test [4], in [5], in test [6] and in test [7] was “inactive” each time. Moreover, the Potency result in test [8], in test [9], in [10], in test [11], in test [12] and in [14] was “inactive” each time. Further, the results for the Potency in [3] and in test [13] were 10.7 µM (active) and 8.41 µM (active), respectively.
For `COC(=O)c1ccccc1S(=O)(=O)NC(=O)Nc1nc(C)nc(OC)n1`, the Potency entry in [15], in test [16], in test [17], in test [2], in test [18] and in test [4] was “inactive” each time. In addition, the Potency result in test [5], in test [7], in test [8], in test [9], in test [10] and in test [11] was “inactive” in each case. In addition, the Potency result in [12], in test [14], in test [19] and in test [20] was “inactive” in each case.
With `ClC(Cl)C(Cl)(Cl)Cl`, the Potency entry in test [15], in test [16], in test [2], in test [18], in [3] and in [4] was “inactive” in each case. The Potency entry in test [5], in test [7], in test [8], in test [9], in [10] and in test [11] was “inactive” throughout. Moreover, the Potency entry in [12], in test [14], in test [19] and in [20] was “inactive” each time.
For `CC(Cc1ccc(O)cc1)NCC(O)c1cc(O)cc(O)c1` (stereo not drawn), the Potency result in test [15], in [16], in test [1], in test [2], in [3] and in test [5] was “inactive” throughout. The Potency result in [7], in test [9], in test [10], in test [11], in test [12] and in test [13] was “inactive” throughout. In test [14], the Potency result was “inactive”.
Take `CCN(CC)CCN1C(=O)CN=C(c2ccccc2F)c2cc(Cl)ccc21`: the Potency result in test [15], in test [16], in test [17], in [1], in test [2] and in test [3] was “inactive” each time. The Potency result in test [4], in test [5], in test [6], in [7], in test [8] and in [9] was “inactive” in each case. The Potency entry in [10], in test [11], in test [12], in test [13], in [14] and in [19] was “inactive” throughout.
As to `COC(=O)C(C)N(C(=O)c1ccco1)c1c(C)cccc1C` (stereo not drawn), the Potency entry in test [15], in test [16], in [17], in [1], in test [5] and in test [6] was “inactive” in each case. The Potency entry in test [7], in test [8], in test [9], in [10], in [11] and in test [12] was “inactive” throughout. Moreover, the Potency result in [14], in test [19] and in [20] was “inactive” each time.
In the case of `CCNS(=O)(=O)C(F)(F)C(F)(F)C(F)(F)C(F)(F)C(F)(F)C(F)(F)C(F)(F)C(F)(F)F`, the Potency entry in test [15], in test [16], in [17], in test [2], in test [3] and in test [4] was “inactive” in each case. Also, the Potency entry in test [5], in test [6], in test [7], in test [9], in test [10] and in test [11] was “inactive” each time. In addition, the Potency result in [12], in test [13] and in test [14] was “inactive” throughout.
On to `CSC(C)(C)/C=N/O`, for which the Potency result in test [15], in test [16], in test [17], in test [18], in test [4] and in test [5] was “inactive” in each case. Moreover, the Potency result in test [6], in test [7], in test [8], in [9], in test [10] and in test [11] was “inactive” throughout. The Potency entry in test [12], in test [13], in [14] and in [19] was “inactive” each time.
